Results on 24 compounds are retold here after PubChem BioAssay (Tox21).

The structures appear in SMILES notation. Several values for one entry are separate records, joined by “and”; a condition that tells them apart may be missing. Identical values can stand only once. Inconclusive results are not listed. More than one record can exist for a structure, and the calls need not agree. Activity calls are given as the source filed them. Unless noted, calls follow the shape of the dose curve; as a rule, active = well fitted curve in the direction sought with a large enough effect in the repeat runs; inconclusive = weak or mixed curves; inactive = no such curve, though single readings can be large; an effect the other way counts as inactive or inconclusive.

A short description of test [1]: qHTS assay for small molecule agonists of the p53 signaling pathway (AID 651631; calls by dose curve; also: nearly all actives have a fitted effect of over 15% in size). The method in brief:
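We treat p53RE-bla HCT-116 cells with compounds for 16 h at 37 °C, add LiveBLAzer B/G FRET substrate for 2 h at room temperature, and measure fluorescence intensity.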
On the technique in general: In qHTS, concentration-response curves come from the screen itself.

Test [2] can be described thus: qHTS assay for small molecule agonists of the p53 signaling pathway - cell viability (AID 651633; calls by dose curve;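 also: p53RE-bla HCT reporter cells with a stable beta-lactamase p53 reporter; series mostly up to about 83 µM; nearly all actives have a fitted effect of over 30% in size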). The method, boiled down:
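p53RE-bla cells were treated with compound for 16 hours at 37 C. Cytotoxicity was then measured as CellTiter-Glo luminescence after 30 min at room temperature.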

Test [3] in a line: qHTS assay for small molecules that induce genotoxicity in human embryonic kidney cells expressing luciferase-tagged ATAD5 - cell viability (AID 651634; calls by dose curve; also: nearly all actives have a fitted effect of over 25% in size). The method in brief:
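Cytotoxicity counterscreen in HEK293T cells bearing an ATAD5-luciferase reporter: live-cell protease activity measured by CellTiter-Fluor fluorescence after 15.5 hr compound exposure.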

Test [4] can be described thus: qHTS assay for small molecule disruptors of the mitochondrial membrane potential - cell viability (AID 720634; calls by dose curve; also: nearly all actives have a fitted effect of over 20% in size; also: potency is read from the fitted curve at half-maximal effect). The method in brief:
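After overnight attachment at 37 C, HepG2 cells received compound or DMSO vehicle for 1 hr. Viability is then taken from ATP-driven luminescence following a 30 min room-temperature CellTiter-Glo step.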

A short description of test [5]: qHTS assay for small molecule disruptors of the mitochondrial membrane potential (AID 720635). Also: potency is read from the fitted curve at half-maximal effect. The method in brief:
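HepG2 cells exposed to compound 1 hr at 37C, then Mito-MPS dye 30 min. Ratio read of aggregate (540/590 nm) versus monomer (490/535 nm) fluorescence.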

Test [6] in a line: qHTS assay to test for compound auto fluorescence at 590 nm (red) in HepG2 cells (AID 720674). The method in brief: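 Fluorescence at 590 nm emission following 540 nm excitation was recorded from HepG2 wells one hour after compound transfer, with DMSO-only wells as vehicle and Rose Bengal sodium equivalency as the scale.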
Test [7] is described as follows: qHTS assay to test for compound auto fluorescence at 535 nm (green) in HepG2 cells (AID 720675).
Test [8] can be described thus: qHTS assay to test for compound auto fluorescence at 460 nm (blue) in HEK293 cells (AID 720678). The method in brief: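 HEK293, 2,000 cells/well, 10% dialyzed FBS; attach 4-5 hr 37C; pin compound or DMSO; o/n 37C/5% CO2; fluorescence 405/460 nm; triamterene-equivalent units.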
The nature of test [9]: qHTS assay to test for compound auto fluorescence at 590 nm (red) in HEK293 cells (AID 720679). The method, boiled down:
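Intensity at 540nm excitation and 590nm emission is reported as Rose Bengal sodium-equivalent autofluorescence. Measurements followed overnight exposure (37C, 5% CO2) of HEK293 cells, 2,000 per well, to 23 nL compound.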

Test [10] in a line: qHTS assay for small molecules that induce genotoxicity in human embryonic kidney cells expressing luciferase-tagged ATAD5 (AID 651632). Also: nearly all actives have a fitted effect of over 15% in size. The method in brief:
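Increased luciferase signal from ATAD5-tagged reporter cells indicates DNA-damage-driven ATAD5 induction. HEK293T cells are treated for 16 hr at 37C before detection with Amplite.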
% is scaled to controls: 0 for no effect and ±100 for the full control effect.

For `CC1(C)CC(N)CC(C)(CN)C1` (stereo not given), the compound was called inactive in test [1], in [2], in [6], in [7], in test [8] and in test [9]. The Potency entry in [3], in [4] and in [5] was “inactive” throughout.

In the case of `CCOC(=O)n1ccn(C)c1=S`, the compound was called inactive in [1], in test [10], in [2], in test [6], in [7] and in test [8]. The Potency entry in test [3], in test [4] and in test [5] was “inactive” in each case.

On to `CCCCCCCCCCCC(=O)OC`, for which the compound was called inactive in [1], in test [10], in test [2], in test [6], in test [7] and in test [9]. For the same compound, the Potency result in [3], in test [4] and in test [5] was “inactive” throughout.

Turning to `COc1ccc([N+](=O)[O-])cc1N`, the compound was classed as inactive in [1], in [2], in test [6], in test [7], in test [8] and in [9]. Moreover, the Potency entry in test [3] and in test [4] was “inactive” throughout. For the same compound, the Potency in [5] is 48.8 µM (active).

Regarding `CCCCCCCCCCO`, the call in test [1], in test [10], in [2], in test [6], in test [7] and in test [9] was inactive. Moreover, the Potency entry in test [3], in test [4] and in test [5] was “inactive” in each case.

In the case of `CC1(C)NC(=O)NC1=O`, the call in test [1], in test [10], in test [2], in test [6] and in test [7] was inactive. Moreover, the Potency result in test [3], in test [4] and in test [5] was “inactive” in each case.

For the compound `CN/C(=C\[N+](=O)[O-])NCCSCc1csc(CN(C)C)n1`, the result in test [1], in test [10], in test [2], in test [6], in test [7] and in test [8] was inactive. Moreover, the compound was classed as inactive in test [9]. In addition, the Potency entry in [3], in [4] and in [5] was “inactive” throughout.

Consider `CC(=O)CC(C)(C)O`, for which the result in test [1], in test [2], in test [6], in test [7] and in test [8] was inactive. In addition, the Potency entry in [3], in test [4] and in [5] was “inactive” throughout.

Regarding `Cc1ccc2ncccc2c1`, the outcome in test [1], in [10], in test [2], in test [6], in test [7] and in [9] was inactive. For the same compound, the Potency entry in [3], in test [4] and in test [5] was “inactive” throughout.

For `CCc1ccccc1CC`, the compound was called inactive in test [1], in test [10], in [6], in [7] and in test [8]. The Potency result in test [3] and in [4] was “inactive” in each case. Besides, the ratio activity, negative = MMP loss in test [5] was 5.07% [at 17.9 µM] (inactive).

Take `COc1ccc(OC)cc1`: the compound was classed as inactive in test [1], in [10], in test [2], in [6], in test [7] and in test [8]. Moreover, the call in test [9] was inactive. The Potency result in [3], in test [4] and in test [5] was “inactive” throughout.

As to `CCCOC(=O)c1ccccc1`, the call in test [1], in test [2], in [6] and in test [7] was inactive. Moreover, the Potency result in test [3], in test [4] and in [5] was “inactive” in each case.

On to `CCCCCC(=O)O`, for which the compound was called inactive in [1], in [2], in test [6], in test [7], in test [8] and in test [9]. The Potency result in test [3], in [4] and in test [5] was “inactive” in each case.

Regarding `Cc1ccc(C(C)C)c(O)c1`, the call in test [1], in test [10], in test [2], in test [6], in [7] and in test [8] was inactive. In addition, the compound was called inactive in test [9]. In addition, the Potency entry in [3] was “inactive”. The Potency entry is “inactive and 61.1 µM (active)” in test [4]; 24.3 µM (active) in test [5].

As for `CCCCCCO`, the outcome in test [1], in test [10], in test [6], in test [7] and in test [9] was inactive. Further, the Potency entry in test [3], in test [4] and in test [5] was “inactive” each time.

For `CCCCCCCCCCN`, the compound was called inactive in test [1], in [10], in [2], in test [6], in test [7] and in test [8]. Further, the call in test [9] was inactive. The Potency result in test [3], in [4] and in test [5] was “inactive” throughout.

For the compound `COCCOC(=O)c1ccccc1C(=O)OCCOC`, the result in test [1], in test [10], in [2], in test [6], in test [7] and in test [8] was inactive. Also, the Potency result in test [3], in test [4] and in [5] was “inactive” throughout.

`CC(=O)CCC=C(C)C`: the call in test [1], in test [10], in test [2], in test [6], in [7] and in [8] was inactive. Moreover, the call in test [9] was inactive. Besides, the Potency result in test [3], in test [4] and in test [5] was “inactive” each time.

Regarding `CCOCC(=O)O`, the compound was called inactive in test [1], in [10], in test [6], in test [7], in test [8] and in test [9]. Besides, the Potency entry in test [3], in test [4] and in test [5] was “inactive” in each case.

Turning to `CCCCCCCCCCCCCCCC(=O)OC(C)C`, the call in test [1], in test [10], in test [2], in [6], in test [7] and in [8] was inactive. Further, the Potency result in test [3], in [4] and in [5] was “inactive” throughout.

On to `C=CCc1ccc(OC)c(OC)c1`, for which the outcome in test [1], in [10], in test [2], in test [6], in [7] and in [8] was inactive. In addition, the compound was called inactive in [9]. In addition, the Potency entry in test [3] and in [4] was “inactive” each time.

Take `CCNc1ccccc1`: the call in test [1], in test [2], in test [6], in test [7], in [8] and in [9] was inactive. In addition, the Potency result in [3] and in test [4] was “inactive” in each case. Moreover, the Potency in [5] was 24.8 µM (active) and inactive.

On to `CCCCCCC=O`, for which the outcome in test [1], in test [10], in test [2], in test [6], in test [7] and in test [9] was inactive. Moreover, the Potency entry in test [3] and in test [4] was “inactive” throughout.

On to `COc1ccccc1OCC(O)CO` (stereo not given), for which the compound was classed as inactive in test [1], in test [10], in test [2], in test [6], in [7] and in [8]. Also, the compound was called inactive in [9]. Moreover, the Potency result in test [3], in [4] and in test [5] was “inactive” throughout.
